The panel holds about 83,000 compounds, 20% with a hit somewhere; the sample as a whole holds those more often.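 Single-dose data. Exposure time 48 hours. Values below 10 considered active.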 Activity calls are given as the source filed them.

For this test, the system named is SNB-75 CNS. Description: NCI-60 one-dose screen, 48 h (100 = growth as untreated, 0 = no growth, -100 = all killed). Conditions: 10 µM. As for the experimental part:
Growth inhibition of the SNB-75 human tumor cell line is measured as a screen for anti-cancer activity. Cells are grown in 96 well plates and exposed to the test compound for 48 hours. Compounds are tested at a single concentration, which is 10^-5 M for most compounds. The reported endpoint is percent growth (GI% or GIPRCNT), where numbers from 0 - 100% represent growth inhibition, and numbers from -100% - 0 represent cell death. For example, a value of 40 represents 60% growth inhibition. A value of 0 means no net growth occurred over the course of the experiment. A value of -40 indicates 40% of cells at the beginning of the experiment died by the end of the experiment. A value of -100 means all cells are dead at the end of the experiment.
NCI-60 Human Tumor Cell Lines Screen was performed using the standard one-dose NCI protocol, which is described in more detail at https://dtp.cancer.gov/discovery_development/nci-60/default.htm.
Compounds with GIPRCNT values below 10 were considered active. Activity score was based on GIPRCNT using the following formula: […]
Score is 0 for GIPRCNT values of 100 or above, 50 for GIPRCNT values of 0, and 100 for GIPRCNT values of -100.
For `COc1ccccc1N1CCN(C(=S)Nc2ccccc2)CC1`, the growth was 84% (inactive). Then `O=S(=O)(O)CC(O)CN1CCN(CCO)CC1` (stereo not given), with 102% (inactive); and `NC(C(=O)O)c1ccc([N+](=O)[O-])cc1` (stereo not given), with 78.9% (inactive); and `Cc1cc(O)ccc1O`, with 114% (inactive). With `O=c1[nH][nH]c(=O)c2cc([N+](=O)[O-])ccc12`, the growth was 83.4% (inactive). Regarding `O=C(CCl)N1CCN(C/C=C/c2ccccc2)CC1`, the growth is 92.6% (inactive). Then `CCOC(=O)C1=C(C)NC(=O)NC1c1cccs1` (stereo not given), with 103% (inactive). As for `CCOC(=O)c1cc(/C=C/c2cccc(Cl)c2)on1`, the growth was 87.4% (inactive). Then `CCOC(=O)Nc1cc2c(c(N)n1)N=C(c1ccccc1)CO2`, with 33.5% (inactive); and `CCCCC/C=N/Nc1nc(C)cc(=O)[nH]1`, with 99.2% (inactive); and `O=C(O)c1cccc([N+](=O)[O-])c1O`, with 96.1% (inactive).

For the molecule `CC(=O)C1CCCCC1`, the growth is 87.1% (inactive).

`O=C1C=C(Nc2ccc([N+](=O)[O-])cc2)c2ccccc2C1=O`: the growth is 42.9% (inactive). For the molecule `CCCOC(=O)C(O)c1ccccc1` (stereo not given), the growth was 96.7% (inactive).

With `CCCNC(=O)c1ccc(S(N)(=O)=O)cc1`, the growth is 72.6% (inactive). With `CCOC(=O)CCCC(=O)OCC`, the growth is 87.8% (inactive). Then `COc1cc2c3cc1Oc1c(OC)c(OC)cc4c1C(Cc1ccc(O)c(c1)Oc1ccc(cc1)CC3N(C)CC2)N(C)CC4` (stereo not given), with 33.3% (inactive); and `CCN(CC)c1ccc2nc3ccc(=[N+](CC)CC)cc-3oc2c1`, with 1.61% (active); and `O/N=C/c1ccc(O)cc1O`, with 89.3% (inactive). For the molecule `O=S(=O)(O)c1ccc(Cl)c(Cl)c1`, the growth is 91.6% (inactive). Turning to `O=C(O)c1ccnc(Br)c1`, the growth is 89.5% (inactive).

On to `O=C1Cc2ccccc2C(=O)O1`, for which the growth was 95.8% (inactive). Then `Cc1c(O)cccc1O`, with 99.1% (inactive). As for `CCOC(=O)C1OC1c1ccccc1` (stereo not given), the growth was 92% (inactive). As to `CNS(=O)(=O)c1ccc(Cl)c(Cl)c1`, the growth was 87.8% (inactive). In the case of `COc1cc(C(=O)N/N=C/c2cccc([N+](=O)[O-])c2)cc(OC)c1OC` it was 29.5% (inactive); in that of `NC(C(=O)O)C(O)c1ccco1` (stereo not given), 106% (inactive). As for `CNc1nc(NC)c2cn[nH]c2n1`, the growth was 91.1% (inactive). As for `Cc1ccc(O)c(C(=O)c2ccccc2)c1`, the growth is 96.6% (inactive). Then `O=S(=O)(O)c1ccc(O)c2ccccc12`, with 88.1% (inactive); and `CCN(CC)C(=O)/C=C(/C)c1ccccc1`, with 93.2% (inactive); and `CC1=CC(=O)c2ccccc2C1=O`, with 90.9% (inactive).

Take `Cn1cnc2nc(Cl)nc(Cl)c21`: the growth was 47.9% (inactive). As for `O=C(/C(=N/O)c1ccccc1)c1ccccc1`, the growth is 85.4% (inactive). `Nc1ccccc1C(=O)Nc1ccc(Cl)cc1Cl`: the growth was 67.7% (inactive).

On to `COc1cc2c3c(n(C)c(=O)c2cc1OC)-c1cc2c(cc1C3=O)OCO2`, for which the growth was 10.5% (inactive). In the case of `COC(=O)CCCCC1=CCC2C(=O)C=C(O)C2C1` (stereo not given) it was 85.5% (inactive). In the case of `O=c1[nH]cc(Cl)cc1O` it was 93.1% (inactive); in that of `O=C(O)CCCc1ccccc1`, 99.9% (inactive); in that of `C#CC(C(C)C)N(CCO)CCCC` (stereo not given), 83.6% (inactive).

The values are drawn from PubChem BioAssay (NCI).
